Rows were chosen to be rich in hits. Some 3% of all compounds tested hit in one or more screens of this group.
PPC-1+TRAIL kill = compounds killing PPC-1 cancer cells with TRAIL present, primary screen, TRAIL potentiator project, ATPLite luminescence, uHTS. PPC-1 cells + TRAIL, ATPLite viability luminescence. 220,000 tested, 0.41% active. cell killing (% activity), % at 4 µM or 5 µM. AID 1443, 2008;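 active = cell killing above 50% in the first pass at 4 µM, then a duplicate retest at 5 µM averaging 50% or more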;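 note: plate controls were cells with TRAIL plus DMSO for no effect and medium-only wells lacking cells for full effect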
SENP7 inh = SENP7 protease inhibitors, primary screen, biochemical, luminescence, uHTS | recombinant SENP7, Z-RLRGG-aminoluciferin luminescence, 40 min | 330,000 tested, 1.5% active | inhibition, % at 5 µM;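 active = inhibition above about 50% at the single test dose, limit read from the data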;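 note: plate controls were DMSO with enzyme for no effect and no enzyme buffer wells for full effect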
C8 TRAIL sens = viability loss with TRAIL in NB7+C8 cells, primary screen, TRAIL sensitizer project, cell-based, ATPlite luminescence; AID 624354, 2012; 360,000 tested, 1% active; inhibition (viability loss, TRAIL sensitization), % at 10 µM;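 active = compounds causing at least 50% loss of cell viability in the single-dose screen, relative to plate controls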
SENP8 block-1 = human SENP8 protease inhibitors, primary screen, biochemical, fluorescence, Nedd8 protein substrate, uHTS; Sentrin-specific protease 8 (Homo sapiens), Q96LD8; recombinant SENP8; inhibition, % at 20 µM; 360,000 tested, 0.64% active; AID 602440, 2012; in the data active = inhibition mostly above about 40%, no sharp cut-off; inactive = mostly below about 27%
Target sequence (Q96LD8 whole entry, looked up): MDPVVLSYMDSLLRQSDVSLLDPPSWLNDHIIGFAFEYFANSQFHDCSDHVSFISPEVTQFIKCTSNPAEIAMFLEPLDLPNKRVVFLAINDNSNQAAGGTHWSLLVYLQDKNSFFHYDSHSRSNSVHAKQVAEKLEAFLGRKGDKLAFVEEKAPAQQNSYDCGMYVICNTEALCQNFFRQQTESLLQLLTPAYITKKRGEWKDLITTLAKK
SENP6 block = SENP6 protease inhibitors, primary screen, biochemical, luminescence, uHTS. Sentrin-specific protease 6 (Homo sapiens), Q9GZR1. Recombinant SENP6 catalytic domain, aminoluciferin luminescence. inhibition, % at 10 µM. 330,000 tested, 1.8% active. AID 2599, 2010;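 active = inhibition above about 50% at the single tested dose, limit read from the data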;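 note: plate controls were DMSO wells with enzyme for no effect and DMSO wells lacking enzyme for full effect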
Target sequence (Q9GZR1 628-1112 limits assumed): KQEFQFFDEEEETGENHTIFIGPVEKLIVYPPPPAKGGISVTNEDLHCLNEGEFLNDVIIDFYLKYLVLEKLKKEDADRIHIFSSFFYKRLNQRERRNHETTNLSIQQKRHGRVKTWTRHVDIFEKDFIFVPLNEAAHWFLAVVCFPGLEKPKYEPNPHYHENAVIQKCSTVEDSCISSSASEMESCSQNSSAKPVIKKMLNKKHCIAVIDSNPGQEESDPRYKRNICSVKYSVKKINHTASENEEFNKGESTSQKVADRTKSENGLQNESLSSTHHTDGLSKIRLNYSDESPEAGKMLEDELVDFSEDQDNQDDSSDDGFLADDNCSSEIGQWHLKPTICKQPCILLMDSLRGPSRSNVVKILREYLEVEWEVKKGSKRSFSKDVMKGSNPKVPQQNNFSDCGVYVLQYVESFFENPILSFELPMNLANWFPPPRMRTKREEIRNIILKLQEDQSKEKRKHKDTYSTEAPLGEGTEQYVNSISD
SENP8 block-2 = SENP8 protease inhibitors, primary screen, biochemical, luminescence | 330,000 tested, 1.2% active | purified SENP8, Z-RLRGG-aminoluciferin cleavage | Sentrin-specific protease 8 (Homo sapiens), Q96LD8 | AID 2540, 2010 | inhibition, % at 10 µM; in the data active = inhibition above about 50%
PPC-1 tox = cytotoxicity in PPC-1 cells, confirmation, cytotoxicity control for TRAIL apoptosis potentiator project, cell-based, ATP content luminescence. shares compounds with PPC-1+TRAIL kill. 1,200 tested, 50% active. cytotoxicity, % at 5 µM. PPC-1 viability, ATPlite luminescence, overnight;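 active = reconfirmed compounds whose average cytotoxicity reaches 50% or more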;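 note: 0% = DMSO-treated cells and 100% = wells holding medium but no cells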
SENP8 confirm = SENP8 protease inhibitors, retest, confirmation, biochemical, luminescence, single concentration | shares compounds with SENP7 inh | Recombinant SENP8, Z-RLRGG-aminoluciferin luminescence, 60 min | inhibition, % at 12.5 µM | 6,200 tested, 40% active | AID 488912, 2010;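 active = mean inhibition across replicates above about 50%, limit read from the data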
SENP6 conf = SENP6 protease inhibitors, confirmation, biochemical, luminescence, single concentration. shares compounds with SENP7 inh. recombinant SENP6, Z-RLRGG-aminoluciferin luminescence. inhibition, % at 12.5 µM. 6,200 tested, 58% active. AID 488915, 2010
SENP7 confirm = SENP7 protease inhibitors, retest, confirmation, biochemical, luminescence, single concentration | shares compounds with SENP7 inh | recombinant SENP7, Z-RLRGG-aminoluciferin luminescence, 40 min | inhibition, % at 12.5 µM | 6,200 tested, 69% active
Casp3 SENP sel = caspase-3 protease inhibitors, confirmation, selectivity assay for SENP inhibitor project, biochemical, single concentration; shares compounds with SENP7 inh; purified caspase-3, Z-DEVD-aminoluciferin luminescence, 60 min; inhibition, % at 12.5 µM; 6,200 tested, 60% active; AID 488918, 2010;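 active = mean inhibition above about 50%, limit read from the data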;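 note: plate controls were enzyme with DMSO for no effect and wells without caspase-3 for full effect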
SENP luc ctr = counter-screen for SENP inhibitors: luminescence interference; shares compounds with SENP7 inh; 6,200 tested, 39% active; Pre-incubated SENP8/Z-RLRGG-aminoluciferin, luciferase luminescence interference; inhibition, % at 12.5 µM;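 active = mean inhibition above about 50% when retested at one dose, limit read from the data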;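 note: plate controls were DMSO wells with completed reaction for no effect and substrate without enzyme for full effect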
Numbers without * were called inactive; . = no result given.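 Rule for the calls, unless noted: active = mean inhibition above about 50% in the one-dose retest (limit read from the data); inactive = the rest.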

SMILES	PPC-1+TRAIL kill	SENP7 inh	C8 TRAIL sens	SENP8 block-1	SENP6 block	SENP8 block-2	PPC-1 tox	SENP8 confirm	SENP6 conf	SENP7 confirm	Casp3 SENP sel	SENP luc ctr
CCCOc1ccc(NC(=O)CC2Nc3ccccc3NC2=O)cc1 (configuration not stated)	8.8	-4.2	11.6	-14.8	-1.8	-9.6	.	.	.	.	.	.
OC[C@@H]1CN(Cc2ccco2)C[C@H](n2cnc3c(NC4CC4)ncnc32)O1	.	.	0.8	-2.0	.	.	.	.	.	.	.	.
O=[N+]([O-])c1ccc2c(c1N1CCCCC1)=NC1(CCCCC1)[N+]=2[O-]	10.2	1.5	-1.8	34.9	24.9	12.5	.	.	.	.	.	.
O=C(Nc1nncs1)c1cc2c(s1)CCC2	22.0	45.9	30.3	-12.8	31.9	30.9	.	.	.	.	.	.
Cc1ccc2nc(-c3ccccc3)cn2c1	90.3*	98.8*	90.3*	-404.0	99.5*	95.2*	88.5*	99.1*	100.2*	103.0*	98.8*	98.3*
CN1CCN(S(=O)(=O)c2ccc3[nH]c(=O)oc3c2)CC1	12.8	-0.4	-1.1	2.8	8.7	-2.5	.	.	.	.	.	.
CCn1nnnc1NCc1ccc(OCc2c(F)cccc2Cl)c(OC)c1	14.5	-9.5	-11.3	17.4	10.8	-4.7	.	.	.	.	.	.
Nc1ccc(-c2nc3ccc(N)cc3o2)cc1	44.2	61.1*	68.0*	-422.8	67.9*	47.0	45.4	37.7	45.0	82.3*	78.8*	61.9*
O=C(O)c1cc(/C=C/c2ccc(N3CCOCC3)cc2)nc2ccccc12	89.6*	68.8*	87.2*	-417.8	1.7	70.0*	91.2*	79.0*	78.5*	95.6*	90.3*	83.1*
O=C1/C(=C/c2ccc(N3CCOCC3)o2)SC(=Nc2ccccc2)N1CCc1c[nH]c2ccccc12	-11.6	-0.5	33.8	25.2	-1.7	-2.6	-5.9	.	.	.	.	.
COc1cc(/C=N/NC(=O)c2cc(-c3c(C)nn(-c4ccccc4)c3C)n[nH]2)ccc1O	-1.4	10.1	0.9	-145.7	9.5	7.6	.	.	.	.	.	.
Cc1nc2cc(-c3ccccc3)sc2c(=O)n1N	65.3*	99.2*	75.7*	-8.8	96.0*	96.1*	63.7*	98.4*	99.2*	102.5*	98.5*	97.1*
COc1ccccc1CN1CC(C(=O)NCCCCc2ccccn2)CCC1=O (configuration not stated)	.	.	-15.9	4.5	.	.	.	.	.	.	.	.
CCc1ccn2cc(-c3ccc4c(c3)OCO4)nc2c1	92.5*	97.2*	92.0*	-411.8	96.1*	94.3*	91.4*	97.2*	97.9*	101.6*	96.3*	96.5*
COc1ccc(N/C=C\C(=O)c2ccc3c(c2)OCO3)cc1	68.5*	78.5*	69.0*	-146.8	75.6*	51.2*	59.4*	15.3	43.8	64.9*	54.5*	21.9
CC(C)c1ccc(-c2nc3ccccc3s2)cc1	91.1*	99.6*	93.3*	-7.2	97.6*	97.6*	92.0*	97.6*	99.5*	101.5*	97.4*	96.8*
O=C(Nc1nccs1)c1cc2c(s1)CCCCC2	83.9*	98.2*	89.8*	-48.7	95.3*	94.9*	77.7*	98.0*	99.2*	102.3*	96.6*	86.8*
O=C(/C=C/C=C/c1ccc2c(c1)OCO2)N1CCCCC1	.	22.7	19.4	-72.8	42.2	30.9	.	.	.	.	.	.
O=C1/C(=C/c2ccccc2)CCc2ccc(Cl)nc21	.	.	24.5	11.9	.	.	.	.	.	.	.	.
Cc1nc(-c2ccccc2)sc1C(=O)O	11.9	35.7	5.2	9.2	42.8	39.7	.	.	.	.	.	.
CCOc1ccc(-c2nc3ccccc3c(=O)o2)cc1	54.4*	72.7*	68.0*	-183.6	7.3	21.6	56.4*	28.0	36.2	46.2	34.0	37.5
Cc1ccc(NC(=O)Cn2cccc2)c(Br)c1	11.0	9.8	-10.8	12.6	-13.6	-1.1	.	.	.	.	.	.
Cc1ccc(/C=C(\C#N)c2nc3ccccc3[nH]2)s1	51.0*	84.0*	61.0*	-22.4	22.6	13.5	56.9*	40.0	30.7	92.9*	73.9*	60.9*
COc1cccc(C(=O)/C=C/Nc2cccc(O)c2)c1	85.1*	99.8*	82.3*	-77.7	96.3*	95.4*	86.1*	99.0*	100.2*	103.3*	97.8*	97.9*
Cc1ccc(OCc2nc(-c3ccccn3)no2)c(Br)c1	34.6	96.2*	59.0*	32.9	81.9*	90.0*	37.1	0.9	96.0*	101.9*	91.2*	93.0*
O=C(c1ccc(Cl)cc1)c1ccc(CN2C(=O)c3ccccc3C2=O)o1	2.8	2.6	5.9	23.9	-4.1	-5.6	.	.	.	.	.	.
CC(C)CN1CCC1(C)C(=O)Nc1cccc(C#N)c1 (configuration not stated)	.	.	-6.8	4.3	.	.	.	.	.	.	.	.
COc1cc(OC)cc(-c2noc(-c3csc([C@H]4C[C@H](O)[C@@H](CO)O4)n3)n2)c1	.	.	22.2	11.2	.	.	.	.	.	.	.	.
COc1ccccc1Nc1nnc(SCC2CCCCO2)s1 (configuration not stated)	65.0*	90.0*	70.5*	11.7	91.4*	87.9*	64.9*	91.3*	91.3*	99.9*	93.6*	90.8*
O=C(/C=C\Nc1cccc(F)c1)c1ccc2c(c1)OCO2	73.8*	96.2*	72.0*	-182.3	94.1*	55.5*	70.9*	78.7*	86.9*	91.8*	84.3*	27.9
